Reference: publication PMC5540273 (PLoS ONE, 2017)
Several values for one entry are separate records, joined by “and”; a condition that tells them apart may be missing. Equal values may be shown once. Read-outs that look alike come from different tables or passages of the source.

Tests used:
Settings in all cases: n = 1
PKN1 = tested on: PKN1
PKN2 = tested on: PKN2
PLK1 = tested on: PLK1
PLK2 = tested on: PLK2
PLK3 = tested on: PLK3
PLK4 = tested on: PLK4
PRKCD = tested on: PRKCD
PRKCE = tested on: PRKCE
PRKCH = tested on: PRKCH
PRKCI = tested on: PRKCI
[1] = concentration: 1 μM,replicates: in singlicate, 1 µM
[2] = concentration: 1 μM, replicates: in singlicate
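Further: KINOMEscan kinase panel screen.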

## CSc1nn2c(=O)cc(N3CCOCC3)nc2n1Cc1cccc(C(F)(F)F)c1C [GSK2363608]
PKN1; [1]
  %Inh: 14% and 0%
PKN2; [2]
  %Inh: 0%
PLK1; [1]
  %Inh: 25% and 8%
PLK2; [2]
  %Inh: 0%
PLK3; [2]
  %Inh: 0%
PLK4; [1]
  %Inh: 11% and 0%
PRKCD; [2]
  %Inh: 0%
PRKCE; [1]
  %Inh: 18% and 0%
PRKCH; [1]
  %Inh: 20% and 0%
PRKCI; [1]
  %Inh: 13% and 18%

## COc1ccccc1-c1ccc2c(NC(=O)C3CC3)n[nH]c2n1 [SB-711239]
PKN1; [2]
  %Inh: 12%
PKN2; [2]
  %Inh: 2%
PLK1; [2]
  %Inh: 10%
PLK2; [2]
  %Inh: 0%
PLK3; [2]
  %Inh: 0%
PLK4; [2]
  %Inh: 0%
PRKCD; [2]
  %Inh: 0%
PRKCE; [2]
  %Inh: 3%
PRKCH; [2]
  %Inh: 27%
PRKCI; [2]
  %Inh: 0%

## CC(C)(C)c1ccc(C(=O)Nc2cn3cc(Cl)ccc3n2)cc1
PKN1; [2]
  %Inh: 0%
PKN2; [2]
  %Inh: 1%
PLK1; [2]
  %Inh: 13%
PLK2; [2]
  %Inh: 0%
PLK3; [2]
  %Inh: 1%
PLK4; [2]
  %Inh: 0%
PRKCD; [2]
  %Inh: 4%
PRKCE; [2]
  %Inh: 13%
PRKCH; [2]
  %Inh: 2%
PRKCI; [2]
  %Inh: 100%

## O=C(Nc1n[nH]c2cc(-c3cccc(F)c3F)ccc12)C1CC1 [SB-733894]
PKN1; [2]
  %Inh: 39%
PKN2; [2]
  %Inh: 6%
PLK1; [2]
  %Inh: 0%
PLK2; [2]
  %Inh: 26%
PLK3; [2]
  %Inh: 13%
PLK4; [2]
  %Inh: 22%
PRKCD; [2]
  %Inh: 7%
PRKCE; [2]
  %Inh: 0%
PRKCH; [2]
  %Inh: 0%
PRKCI; [2]
  %Inh: 21%

## Cl.NC(=O)c1cccc(Nc2nccc(Nc3ccc(Oc4cccc(Cl)c4)c(Cl)c3)n2)c1 [GW659008]
PKN1; [2]
  %Inh: 0%
PKN2; [2]
  %Inh: 0%
PLK1; [2]
  %Inh: 5%
PLK2; [2]
  %Inh: 0%
PLK3; [2]
  %Inh: 0%
PLK4; [2]
  %Inh: 0%
PRKCD; [2]
  %Inh: 27%
PRKCE; [2]
  %Inh: 27%
PRKCH; [2]
  %Inh: 10%
PRKCI; [2]
  %Inh: 10%

## Cc1ccc(NC(=O)Nc2cccc(C(F)(F)F)c2)cc1 [GSK955403]
PKN1; 1 µM
  %Inh: 16%
PKN2; 1 µM
  %Inh: 0%
PLK1; 1 µM
  %Inh: 0%
PLK2; 1 µM
  %Inh: 0%
PLK3; 1 µM
  %Inh: 0%
PLK4; 1 µM
  %Inh: 9%
PRKCD; 1 µM
  %Inh: 8%
PRKCE; 1 µM
  %Inh: 0%
PRKCH; 1 µM
  %Inh: 0%
PRKCI; 1 µM
  %Inh: 11%

## CCn1c(-c2ccccn2)nc2cnccc21 [SB-736398]
PKN1; [2]
  %Inh: 0%
PKN2; [2]
  %Inh: 11%
PLK1; [2]
  %Inh: 0%
PLK2; [2]
  %Inh: 0%
PLK3; [2]
  %Inh: 0%
PLK4; [2]
  %Inh: 0%
PRKCD; [2]
  %Inh: 0%
PRKCE; [2]
  %Inh: 10%
PRKCH; [2]
  %Inh: 0%
PRKCI; [2]
  %Inh: 30%

## CCn1c(-c2cccnc2O)nc2cnccc21 [SB-736715]
PKN1; [2]
  %Inh: 0%
PKN2; [2]
  %Inh: 0%
PLK1; [2]
  %Inh: 0%
PLK2; [2]
  %Inh: 0%
PLK3; [2]
  %Inh: 0%
PLK4; [2]
  %Inh: 0%
PRKCD; [2]
  %Inh: 2%
PRKCE; [2]
  %Inh: 3%
PRKCH; [2]
  %Inh: 0%
PRKCI; [2]
  %Inh: 0%

## Cc1c(Cn2ccn3c(=O)cc(N4CCOCC4)nc23)cccc1C(F)(F)F [GSK2289044]
PKN1; [2]
  %Inh: 20%
PKN2; [2]
  %Inh: 5%
PLK1; [2]
  %Inh: 0%
PLK2; [2]
  %Inh: 0%
PLK3; [2]
  %Inh: 0%
PLK4; [2]
  %Inh: 0%
PRKCD; [2]
  %Inh: 0%
PRKCE; [2]
  %Inh: 0%
PRKCH; [2]
  %Inh: 8%
PRKCI; [2]
  %Inh: 0%

## Cc1c(O)cccc1Nc1ccnc2ccc(C(F)(F)F)cc12.Cl [GW466413]
PKN1; [2]
  %Inh: 0%
PKN2; [2]
  %Inh: 0%
PLK1; [2]
  %Inh: 0%
PLK2; [2]
  %Inh: 0%
PLK3; [2]
  %Inh: 0%
PLK4; [2]
  %Inh: 0%
PRKCD; [2]
  %Inh: 0%
PRKCE; [2]
  %Inh: 0%
PRKCH; [2]
  %Inh: 28%
PRKCI; [2]
  %Inh: 0%

## CC1=C(C(=O)Nc2cc3cn[nH]c3cc2F)C(c2ccc(C(F)(F)F)cc2)CC(=O)N1 (stereo not drawn) [GSK429286]
PKN1; [2]
  %Inh: 56%
PKN2; [2]
  %Inh: 0%
PLK1; [2]
  %Inh: 0%
PLK2; [2]
  %Inh: 0%
PLK3; [2]
  %Inh: 0%
PLK4; [2]
  %Inh: 0%
PRKCD; [2]
  %Inh: 0%
PRKCE; [2]
  %Inh: 0%
PRKCH; [2]
  %Inh: 0%
PRKCI; [2]
  %Inh: 19%

## Cl.O=C(Nc1cccc(-c2nn3ncccc3c2-c2ccnc(Nc3cccnc3)n2)c1)c1c(F)cccc1F [GSK312879]
PKN1; [2]
  %Inh: 45%
PKN2; [2]
  %Inh: 0%
PLK1; [2]
  %Inh: 0%
PLK2; [2]
  %Inh: 0%
PLK3; [2]
  %Inh: 0%
PLK4; [2]
  %Inh: 0%
PRKCD; [2]
  %Inh: 0%
PRKCE; [2]
  %Inh: 5%
PRKCH; [2]
  %Inh: 16%
PRKCI; [2]
  %Inh: 0%

## COc1cccc(NC(=O)NC2CCN(c3ccnc(Nc4ccc(F)cc4)n3)C2)c1 (stereo not drawn) [GSK1379721]
PKN1; [2]
  %Inh: 8%
PKN2; [2]
  %Inh: 0%
PLK1; [2]
  %Inh: 7%
PLK2; [2]
  %Inh: 0%
PLK3; [2]
  %Inh: 7%
PLK4; [2]
  %Inh: 3%
PRKCD; [2]
  %Inh: 0%
PRKCE; [2]
  %Inh: 14%
PRKCH; [2]
  %Inh: 0%
PRKCI; [2]
  %Inh: 4%

## NC(=O)c1nnc2ccccc2c1N
PKN1; [2]
  %Inh: 1%
PKN2; [2]
  %Inh: 38%
PLK1; [2]
  %Inh: 28%
PLK2; [2]
  %Inh: 8%
PLK3; [2]
  %Inh: 10%
PLK4; [2]
  %Inh: 19%
PRKCD; [2]
  %Inh: 0%
PRKCE; [2]
  %Inh: 15%
PRKCH; [2]
  %Inh: 0%
PRKCI; [2]
  %Inh: 28%

## Cc1ccc(NC(=O)Nc2cccc(Cl)c2)cc1-c1ccc(C(=O)Nc2ccncc2)cc1 [GSK1398468]
PKN1; [2]
  %Inh: 0%
PKN2; [2]
  %Inh: 0%
PLK1; [2]
  %Inh: 0%
PLK2; [2]
  %Inh: 0%
PLK3; [2]
  %Inh: 1%
PLK4; [2]
  %Inh: 0%
PRKCD; [2]
  %Inh: 0%
PRKCE; [2]
  %Inh: 12%
PRKCH; [2]
  %Inh: 5%
PRKCI; [2]
  %Inh: 0%

## O=C(Nc1n[nH]c2nc(-c3nccs3)c(Br)cc12)C1CC1 [SB-742251]
PKN1; [2]
  %Inh: 6%
PKN2; [2]
  %Inh: 0%
PLK1; [2]
  %Inh: 0%
PLK2; [2]
  %Inh: 0%
PLK3; [2]
  %Inh: 0%
PLK4; [2]
  %Inh: 0%
PRKCD; [2]
  %Inh: 0%
PRKCE; [2]
  %Inh: 11%
PRKCH; [2]
  %Inh: 0%
PRKCI; [2]
  %Inh: 5%

## CS(=O)(=O)c1ccc(-c2c(-c3ncn[nH]3)sc(N3CCOCC3)c2C#N)cc1
PKN1; [2]
  %Inh: 17%
PKN2; [2]
  %Inh: 0%
PLK1; [2]
  %Inh: 8%
PLK2; [2]
  %Inh: 8%
PLK3; [2]
  %Inh: 16%
PLK4; [2]
  %Inh: 28%
PRKCD; [2]
  %Inh: 41%
PRKCE; [2]
  %Inh: 42%
PRKCH; [2]
  %Inh: 5%
PRKCI; [2]
  %Inh: 24%

## Cc1cc(-c2ccc3c(c2)CC[C@@H](N[C@@H](C)c2ccccc2)C3)cnc1N.Cl [GW412617]
PKN1; [2]
  %Inh: 8%
PKN2; [2]
  %Inh: 0%
PLK1; [2]
  %Inh: 16%
PLK2; [2]
  %Inh: 0%
PLK3; [2]
  %Inh: 0%
PLK4; [2]
  %Inh: 0%
PRKCD; [2]
  %Inh: 7%
PRKCE; [2]
  %Inh: 0%
PRKCH; [2]
  %Inh: 17%
PRKCI; [2]
  %Inh: 0%
